# Assay results as given in PubChem BioAssay AID1347172 (National Center for Advancing Translational Sciences (NCATS), 2019).
# Inconclusive results are not listed. Values without a mark were called inactive. Active and inactive are the calls of the source. Calls follow the shape of the dose curve; as a rule, active = well fitted inhibition curve with a large enough effect; inconclusive = small, poorly fitted or top-dose-only effect; inactive = flat fitted curve, though single readings scatter.
# Experiment: Secondary qRT-PCR qHTS assay for selected Zika virus inhibitors
# Conditions: Vero cells ZIKV infection, NS5 RNA qRT-PCR, 24 h; series mostly up to 32.6 µM; activity change, negative = inhibition: at the top concentration
# Description: Assay Submitters (PI): Avindra Nath, Ph.D., National Institute of Neurological Disorders and Stroke (NINDS), Bethesda, MD Radhakrishnan Padmanabhan, Ph.D., Georgetown University (GU), Washington D.C. Zika Virus causes congenital defects, including microcephaly and is associated with Guillain-Barre syndrome, eningoencephalitis and myelitis in infected adult. […] Using a target-based approach, we hope to establish a screening paradigm to uncover novel, cell-active NS2B-NS3 protease (Zika Virus) specific inhibitors from NCATS' collection of small molecules using qHTS. […] Four assay panel was created to identify potential Zika Virus inhibitors. Namely, (1) GU unlinked NS2B-NS3 AMC tagged protease qHTS, (2) GU unlinked NS2B-NS3 Rhodamine tagged protease qHTS, (3) NINDS linked NS2B-NS3 AMC tagged protease qHTS, (4) NINDS linked NS2B-NS3 Rhodamine tagged protease qHTS. Inhibitors of the Zika virus primary screens are confirmed using qRT-PCR secondary assays, qRT-PCR mCherry orthogonal assay, and qRT-PCR viability counterscreen. Early Translation Branch (ETB) National Center for Advancing Translational Sciences (NCATS), Rockville, MD National Institute of Health (NIH), Bethesda, Maryland
# 384-well ZIKV qRT-PCR Assay: Vero cells were treated with the indicated compounds at different concentrations, infected with ZIKV (MOI=1) and incubated at 37 degrees C for 3 hours to permit virus invasion. After 3 hr, supernatant was removed, and cells were washed once to remove extracellular virus. After a further 21 hr incubation, infected cells were washed three times with cold PBS (4 degrees C). Plates were then process using the TaqmanGene Expression Cells-to-Ct Kit (ThermoFisher Scientific) following the manufactures protocol. Primers directed to the NS5 sequence (F-[…]; R-GCTCGGCCAATCAGTTCA) along with Taqman probe (FAM-[…]-BHQ; Biosearch Technologies) were used to quantify drug inhibition of viral load. Reactions were run at initial 95 degrees C for 10 min, then 40 cycles of 95 degrees C for 20 sec and 60 degrees C for 40 sec using a LightCycler 480 (Roche). Relative viral copy numbers were generated by normalizing to cells treated with vehicle.
SMILES,Potency,"activity change, negative = inhibition"
CCCCCCCOc1cc2c(cc1/C(C)=C/c1ccc(C(=O)O)cc1)C(C)(C)CCS2(=O)=O,14.1 µM (active),
CC(C)C[C@H](C(=O)O)c1cc(-c2ccc(C(F)(F)F)cc2)cc(-c2ccc(C(F)(F)F)cc2)c1,12.6 µM (active),
O=C(O)c1c(Sc2ccccc2)c2cc(Cl)ccc2n1Cc1ccc(Cl)cc1,,-24.4%
CC(C)(C)Sc1c(CC(C)(C)C(=O)O)n(Cc2ccc(Cl)cc2)c2ccc(OCc3ccc4ccccc4n3)cc12,25.1 µM (active),
CN(CC(=O)N(Cc1ccc(C2CCCCC2)cc1)c1ccc(C(=O)O)cc1)S(=O)(=O)c1c(F)c(F)c(F)c(F)c1F,12.6 µM (active),
Oc1cc2ccccc2c2ccccc12,22.4 µM (active),
CCOc1nc2cccc(C(=O)OC(C)OC(=O)OC3CCCCC3)c2n1Cc1ccc(-c2ccccc2-c2nn[nH]n2)cc1 (stereo not given),12.6 µM (active),
Nc1ncnc2c([C@@H]3N[C@H](CO)[C@@H](O)[C@H]3O)c[nH]c12,,10.9%
C/C(=C\c1ccc(C(=O)O)cc1)c1ccc2c(c1)C(C)(C)CCC2(C)C,12.6 µM (active),
CC(C)(O)c1ccccc1CC[C@@H](SCC1(CC(=O)O)CC1)c1cccc(/C=C/c2ccc3ccc(Cl)cc3n2)c1,,2.54%
O=S(=O)(O)c1ccc2cc(N=Nc3cc(S(=O)(=O)O)c4cccnc4c3O)ccc2c1,,4.54%
CC(=O)O[C@@H]1C[C@]2(C)[C@@]3(CCC4[C@@]5(C)CC[C@H](O[C@@H]6O[C@H](C(=O)O)[C@@H](O)[C@H](O[C@@H]7O[C@H](CO)[C@H](O)[C@H](O)[C@H]7O[C@@H]7O[C@@H](C)[C@H](O)[C@@H](O)[C@H]7O[C@@H]7OC[C@](O)(CO)[C@H]7O)[C@H]6O[C@@H]6O[C@H](CO)[C@H](O)[C@H](O)[C@H]6O)C(C)(C)C5CC[C@]42C)O[C@@H](O)[C@]12C3CC(C)(C)[C@@H](OC(=O)/C=C/c1ccc(O)c(O)c1)[C@@H]2OC(=O)/C=C/c1ccccc1 (stereo not given in full),,-6.06% [at 6.77 µM]
CC1=C(C(=O)OCc2ccccc2)C(c2ccc(-c3ccccc3)cc2)NC(=O)N1CCCCCC(=O)O (stereo not given),,-14%
CC(=O)N1c2ccc(-c3ccc(C(=O)O)cc3)cc2C(Nc2ccc(Cl)cc2)CC1C (stereo not given),,-8.25%
CC(C)c1onc(-c2c(Cl)cccc2Cl)c1COc1ccc(/C=C/c2cccc(C(=O)O)c2)c(Cl)c1,11.2 µM (active),
COc1c(C)c2c(c(O)c1C/C=C(\C)CCC(=O)O)C(=O)OC2,,-10.2%
N#CC1C(=O)Nc2scc(-c3ccc(-c4ccccc4O)cc3)c2C1=O (stereo not given),,-0.434%
Cc1ccc([C@@H]2CC=C(C(=O)O)[C@H](c3ccc(C(C)(C)C)cc3)N2S(=O)(=O)c2ccc(C)cc2)cc1,,-24.8%
O=C(O)Cc1cc(I)c(Oc2ccc(O)c(I)c2)c(I)c1,,-13.6%
O=C(O)/C=C/c1ccc(-c2ccc(O)c(C34CC5CC(CC(C5)C3)C4)c2)cc1,10 µM (active),

SMILES,Potency,"activity change, negative = inhibition"
CC[C@H](C)[C@H]1O[C@]2(CC[C@@H]1C)C[C@@H]1C[C@@H](C/C=C(\C)[C@@H](O[C@H]3C[C@H](OC)[C@@H](O[C@H]4C[C@H](OC)[C@@H](O)[C@H](C)O4)[C@H](C)O3)[C@@H](C)/C=C/C=C3\CO[C@@H]4[C@H](O)C(C)=C[C@@H](C(=O)O1)[C@]34O)O2,3.98 µM (active),
C=C1c2cccc(O)c2C(O)=C2C(=O)[C@]3(O)C(O)=C(C(N)=O)C(=O)[C@@H](N(C)C)[C@@H]3[C@@H](O)[C@H]12,inactive,
COc1cc(/C=C/c2ccccc2)c(C(=O)O)c(O)c1CC=C(C)C,,-2.8% [at 21.8 µM]
Nc1ccn([C@@H]2O[C@H](CO)[C@@H](O)C2(F)F)c(=O)n1,,-11.6%
O=C(O)CC1CCC(c2ccc(-c3ccc(Nc4ccc(C(F)(F)F)nc4)cn3)cc2)CC1 (stereo not given),,1.2%
CC1CCN(C(c2ccc(F)cc2)c2ccc(C(C)C(=O)O)cc2-c2ccc(C(F)(F)F)cc2)CC1 (stereo not given),14.1 µM (active),
CC(C)c1ccc2c(c1)c(SC(C)(C)C)c(CC(C)(C)C(=O)O)n2Cc1ccc(Cl)cc1,10 µM (active),
CN(C)[C@@H]1C(=O)C(C(N)=O)=C(O)[C@@]2(O)C(=O)C3=C(O)c4c(O)cccc4C[C@H]3C[C@@H]12,,9.04%
CCOc1c2c(c(OCC)c3ccccc13)C(=O)N(c1ccc(CC(=O)NS(=O)(=O)c3ccccc3)cc1)C2,,10.7%
O=S(=O)(Nc1cc(Cl)c(Oc2cnc3ccccc3c2)c(Cl)c1)c1ccc(Cl)cc1Cl,22.4 µM (active),
O=C(O)c1ccc(S(=O)(=O)N(Cc2ccc(OC(F)(F)F)cc2)c2ncc(C(F)(F)F)cc2Cl)cc1,,2.79%
O=C(O)c1cccc(-c2ccc(-c3cn(C(=O)N4CCCCC4Cc4ccccc4)nn3)cc2)c1 (stereo not given),,-2.59%
CC(C)c1cccc2c(-c3ccccc3)cc(-c3ccc(-c4ccc(C(=O)O)cc4)[nH]3)nc12,10 µM (active),
O=C(N/N=C/c1ccc(O)c(O)c1)c1cc2ccccc2cc1O,,-17.4%
CN(Cc1ccc(C(=O)O)cc1)c1ccc(OCc2c(-c3c(Cl)cccc3Cl)noc2C2CC2)nc1C(F)(F)F,14.1 µM (active),
COc1cc(C(=O)O)ccc1NC(=O)[C@@H]1N[C@@H](CC(C)(C)C)[C@](C#N)(c2ccc(Cl)cc2F)[C@H]1c1cccc(Cl)c1F,12.6 µM (active),
COc1cc(C)c(C(=O)OC2C(C)OC(OC3CCC(C)C4C3C=C(C)C3/C(C)=C\CC/C(C)=C/C5(C)C=C(C(=O)O)C(C)CC56OC(=O)/C(=C(\O)C34C)C6=O)C(O)C2O)c(OC)c1 (stereo not given),,-1.08% [at 8.13 µM]
CC(=O)Nc1ccc([C@H](C)C(=O)Nc2ncc(C(C)C)s2)cc1,,-18.6%
Cc1ccc2nc(NS(=O)(=O)c3ccc(Cl)cc3)c(Nc3ccc(C(=O)O)cc3)nc2c1,,-7.87%
CC(Oc1ccccc1)C(=O)Nc1ccc(C(=O)OCc2cc(=O)n3nc(C4CC4)sc3n2)cc1 (stereo not given),,4.47%
